Measured values published in PubChem BioAssay.
Unmarked numbers belong to inactive results. Entries that show only a call come without a potency. For some of these results: Potency and affinity values are given separately. Calls of active or inactive are those of the source. Unless noted, the rule behind the calls is not given here.

Legend:
[1] = antimalarial activity against Dd2 strain (AID 2302;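 active = growth inhibition above 50% at the single 2 µM test dose, taken to imply half-maximal potency below 2 µM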); settings: P. falciparum Dd2 in RBCs, LDH growth readout, 72 h; at 2 µM; active compounds read high
[2] = HepG2 cytotoxicity, primary screen, cytotoxicity control for P. falciparum antimalarial project, cell-based, ATP luminescence (AID 2303;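 active = inhibition above 50%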); settings: HepG2 viability, 24-48 h, at 10 µM, active compounds read high
[3] = molecular target: L-lactate dehydrogenase (Plasmodium falciparum (isolate CDC / Honduras)) (UniProt Q27743); assay: PfLDH activity inhibition – cell lysate, 3D7 strain, counter-screen for P. falciparum growth inhibition project (AID 2304); settings: P. falciparum 3D7 crude extract, LDH APAD/NBT absorbance; at 2 µM; active compounds read high
[4] = inhibition of 3D7 malaria parasite growth – strain 3D7 (AID 2306); settings: P. falciparum 3D7 erythrocytic growth, LDH absorbance, 72 h; at 2 µM; active compounds read high
[5] = molecular target: Calcium-dependent protein kinase 1 (Plasmodium falciparum (isolate 3D7)) (UniProt P62344); assay: PfCDPK1 kinase inhibitors, biochemical, TCAMS library (AID 1159585; cut-off not given, nearly all actives have IC50 up to about 0.98 µM;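 note: inhibitors leave more ATP so luminescence rises with inhibition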); settings: recombinant PfCDPK1, Kinase-Glo ATP depletion luminescence
[6] = molecular target: Plasmodium falciparum protein kinase 6 (PK6, PF3D7_1337100) (UniProt Q8IDW1); assay: PfPK6 kinase inhibitors, biochemical, TCAMS library (AID 1159586); settings: recombinant PfPK6, Kinase-Glo ATP depletion luminescence
[7] = molecular target: Protein kinase 7 (PK7), Plasmodium falciparum 3D7 (PF3D7_0213400) (UniProt Q7YTF7); assay: inhibition of Plasmodium PK7 catalytic activity – biochemical, TCAMS antimalarial set, Kinase-Glo luminescence (AID 1159587); settings: recombinant PfPK7, Kinase-Glo ATP depletion luminescence
[8] = molecular target: Calcium-dependent protein kinase 4 (Plasmodium falciparum (isolate 3D7)) (UniProt Q8IBS5); assay: PfCDPK4 kinase inhibitors, biochemical, TCAMS library (AID 1159588; cut-off not given, nearly all actives have IC50 up to about 0.91 µM); settings: recombinant PfCDPK4, Kinase-Glo ATP depletion luminescence
Calcium-dependent protein kinase 4 (Plasmodium falciparum (isolate 3D7)), sequence (Q8IBS5 whole entry, looked up): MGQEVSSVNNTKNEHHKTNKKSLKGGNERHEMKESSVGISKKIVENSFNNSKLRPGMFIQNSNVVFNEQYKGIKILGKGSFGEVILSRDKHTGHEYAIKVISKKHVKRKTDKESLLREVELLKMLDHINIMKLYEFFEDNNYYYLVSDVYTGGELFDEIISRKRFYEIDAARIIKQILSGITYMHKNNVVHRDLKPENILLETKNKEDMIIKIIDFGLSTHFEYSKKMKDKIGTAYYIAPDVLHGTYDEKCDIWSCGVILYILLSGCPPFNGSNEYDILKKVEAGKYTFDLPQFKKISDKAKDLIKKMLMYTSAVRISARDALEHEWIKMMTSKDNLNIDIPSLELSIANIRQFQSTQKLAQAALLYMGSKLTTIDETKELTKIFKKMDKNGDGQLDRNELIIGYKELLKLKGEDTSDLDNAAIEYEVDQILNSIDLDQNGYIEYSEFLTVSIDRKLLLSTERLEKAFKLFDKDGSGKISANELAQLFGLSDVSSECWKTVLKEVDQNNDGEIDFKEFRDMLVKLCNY

Calcium-dependent protein kinase 1 (Plasmodium falciparum (isolate 3D7)), sequence (P62344 whole entry, looked up): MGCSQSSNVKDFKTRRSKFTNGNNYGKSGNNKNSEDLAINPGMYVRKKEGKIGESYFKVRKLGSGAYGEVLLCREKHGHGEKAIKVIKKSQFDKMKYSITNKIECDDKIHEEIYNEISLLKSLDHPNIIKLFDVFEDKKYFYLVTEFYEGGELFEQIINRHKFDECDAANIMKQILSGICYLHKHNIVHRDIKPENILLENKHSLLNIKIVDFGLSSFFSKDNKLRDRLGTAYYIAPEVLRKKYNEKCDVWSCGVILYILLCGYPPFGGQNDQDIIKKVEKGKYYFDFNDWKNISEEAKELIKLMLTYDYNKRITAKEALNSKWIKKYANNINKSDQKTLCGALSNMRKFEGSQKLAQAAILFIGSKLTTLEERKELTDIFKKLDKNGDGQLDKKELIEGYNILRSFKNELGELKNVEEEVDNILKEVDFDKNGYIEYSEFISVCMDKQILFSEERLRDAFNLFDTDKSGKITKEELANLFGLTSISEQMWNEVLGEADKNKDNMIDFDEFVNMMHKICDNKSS
Protein kinase 7 (PK7), Plasmodium falciparum 3D7 (PF3D7_0213400), sequence (Q7YTF7 1-343): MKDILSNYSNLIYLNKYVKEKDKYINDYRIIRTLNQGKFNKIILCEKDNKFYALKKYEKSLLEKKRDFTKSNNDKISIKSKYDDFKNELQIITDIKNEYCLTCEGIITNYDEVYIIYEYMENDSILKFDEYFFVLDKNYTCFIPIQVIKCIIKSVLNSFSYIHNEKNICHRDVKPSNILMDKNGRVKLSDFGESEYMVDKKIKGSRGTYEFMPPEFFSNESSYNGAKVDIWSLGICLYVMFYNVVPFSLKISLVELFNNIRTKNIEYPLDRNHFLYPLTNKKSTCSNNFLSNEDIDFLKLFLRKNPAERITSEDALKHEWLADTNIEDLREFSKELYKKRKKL
L-lactate dehydrogenase (Plasmodium falciparum (isolate CDC / Honduras)), sequence (Q27743 whole entry, looked up): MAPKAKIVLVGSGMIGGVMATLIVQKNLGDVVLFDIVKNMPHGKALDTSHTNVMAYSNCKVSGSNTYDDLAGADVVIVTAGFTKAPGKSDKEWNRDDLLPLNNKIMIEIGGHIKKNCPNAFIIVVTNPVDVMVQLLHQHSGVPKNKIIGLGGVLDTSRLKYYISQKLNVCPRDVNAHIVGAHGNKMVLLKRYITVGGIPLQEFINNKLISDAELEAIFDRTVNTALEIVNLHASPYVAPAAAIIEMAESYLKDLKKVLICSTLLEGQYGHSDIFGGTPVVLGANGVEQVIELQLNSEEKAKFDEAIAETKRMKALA
Plasmodium falciparum protein kinase 6 (PK6, PF3D7_1337100), sequence (Q8IDW1 1-305): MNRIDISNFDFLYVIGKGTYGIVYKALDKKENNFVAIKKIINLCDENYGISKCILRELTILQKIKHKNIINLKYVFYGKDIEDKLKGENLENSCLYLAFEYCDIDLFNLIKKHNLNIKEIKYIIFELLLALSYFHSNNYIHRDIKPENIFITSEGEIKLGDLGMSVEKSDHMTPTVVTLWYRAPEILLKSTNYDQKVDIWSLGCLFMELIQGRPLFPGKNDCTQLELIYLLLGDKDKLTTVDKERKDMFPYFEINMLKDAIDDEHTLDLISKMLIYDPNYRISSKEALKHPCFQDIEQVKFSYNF

| Structure (SMILES) | growth inhibition [1] | inhibition [2] | inhibition [3] [%] | growth inhibition [4] | outcome [5] | outcome [6] | outcome [7] | outcome [8] |
| --- | --- | --- | --- | --- | --- | --- | --- | --- |
| CN(C)c1ccc(C(c2ccc(N(C)C)cc2)c2cc([N+](=O)[O-])ccc2Cl)cc1 | 67% (active) | 0% | 7 | 96% (active) | inactive | inactive | inactive | inactive |
| O=C(Nc1cccc(-c2nc3ccccc3[nH]2)c1)c1ccc(-c2cccc([N+](=O)[O-])c2)o1 | 28% | 22% | -1 | 93% (active) | inactive | inactive | inactive | inactive |
| Cc1cc(Nc2ccc(C)c(Cl)c2)n2ncnc2n1 | 91% (active) | 6% | -1 | 98% (active) | inactive | inactive | inactive | inactive |
| CN=C(N)c1ccc(NC(=O)Nc2ccc(C(N)=NC)cc2)cc1 | 71% (active) | -5% | -2 | 84% (active) | inactive | inactive | inactive | inactive |
| CC(C)c1ccc(CN2CCC(CNC(=O)c3cc(-c4ccc(N(C)C)cc4)cs3)C2)cc1 (stereo not drawn) | 32% | 36% | 5 | 83% (active) | inactive | inactive | inactive | inactive |
| FC(F)(F)c1ccc2nc(-c3ccc(-c4ccc(CNCCN5CCNCC5)cc4)cc3)[nH]c2c1 | 74% (active) | 13% | -4 | 92% (active) | inactive | inactive | inactive | inactive |
| CN(CCN)Cc1cccc(-c2ccc(-c3nc4ccc(C(F)(F)F)cc4[nH]3)s2)c1 | 92% (active) | 27% | 5 | 100% (active) | inactive | inactive | inactive | inactive |
| CCCNC[C@@H](O)[C@H](Cc1ccccc1)NC(=O)c1cc(NCC)cc(N2CCCCS2(=O)=O)c1 | 74% (active) | 0% | -3 | 97% (active) | inactive | inactive | inactive | inactive |
| CCCNCc1ccc(-c2ccc(CN(CCOC)C(=O)c3cnc(C)cn3)cc2)nc1 | 14% | -3% | -4 | 81% (active) | inactive | inactive | inactive | inactive |
| CC1(C)N=C(N)N=C(N)N1OCCCc1ccccc1 | 94% (active) | 64% (active) | 1 | 96% (active) | inactive | inactive | inactive | inactive |
| Cc1cc(CNCC(CCNc2cc(=O)c3ccccc3[nH]2)NCc2cc(Br)cc(Br)c2)oc1C (stereo not drawn) | 85% (active) | 4% | 2 | 98% (active) | inactive | inactive | inactive | inactive |
| Cc1nnsc1C(=O)Nc1ccc(-c2cccc(-c3nc4ccc(C(F)(F)F)cc4[nH]3)c2)cc1 | 36% | 69% (active) | 2 | 97% (active) | inactive | inactive | inactive | inactive |
| CCOc1cc2ncnc(Nc3ccc(OCc4ccccc4F)c(Cl)c3)c2cc1OCC | 74% (active) | 4% | -2 | 101% (active) | inactive | inactive | inactive | inactive |
| CC(C)(C)OC(=O)NCc1ccc(Nc2nnc(-c3cccc(C(=O)NCCC(c4ccccc4)c4ccccc4)c3)o2)cc1 | 89% (active) | -4% | -2 | 100% (active) | inactive | inactive | inactive | inactive |
| COc1ccc(C(C(=O)NC2CCN(C[C@H](O)c3ccnc4ccc(OC)cc34)CC2)N2CCc3ccccc3C2)cc1 (stereo partly drawn) | 30% | 19% | -3 | 96% (active) | inactive | inactive | inactive | inactive |
| O=[N+]([O-])c1ccc2nccnc2c1 | 0% | -2% | -1 | 97% (active) | inactive | inactive | inactive | inactive |
| CCOc1ccc(C2CCN(CCCCNC(=O)c3ccc(NC(=O)c4ccc(Cl)cc4)cc3)CC2)c(OCC)c1 | 95% (active) | 14% | 0 | 101% (active) | inactive | inactive | inactive | inactive |
| COc1cc(Br)c(NC(=O)Nc2ccc(C(F)(F)F)c(O[C@@H]3CCN(C)C3)c2)cc1OC | 27% | 10% | -1 | 97% (active) | inactive | inactive | inactive | inactive |
| CN1CCC(Oc2ccc(CN3CC[C@H](NC(=O)c4ccc(Cl)c(Cl)c4)C3)cc2Cl)C1 (stereo partly drawn) | 78% (active) | 68% (active) | 0 | 101% (active) | inactive | inactive | inactive | inactive |
| Cc1cc(=O)c(-c2ccc(OCCSc3ccc(C(F)(F)F)cn3)cc2)c(C)[nH]1 | 96% (active) | 2% | 7 | 97% (active) | inactive | inactive | inactive | inactive |
| COc1cccc(C(O)CNc2ccnc(Nc3ccc(Cl)cc3)n2)c1 (stereo not drawn) | 46% | 31% | -7 | 99% (active) | inactive | inactive | inactive | inactive |

| Structure (SMILES) | growth inhibition [1] | inhibition [2] | inhibition [3] [%] | growth inhibition [4] | outcome [5] | outcome [6] | outcome [7] | outcome [8] |
| --- | --- | --- | --- | --- | --- | --- | --- | --- |
| Cc1[nH]cc(Br)c(=O)c1-c1ccc(Oc2ccccc2)cc1 | 96% (active) | -5% | -6 | 97% (active) | inactive | inactive | inactive | inactive |
| Cc1cc(SC(C)(C)C)cc2c(Cl)c(C(N)=O)cnc12 | 98% (active) | 83% (active) | 0 | 98% (active) | inactive | inactive | inactive | inactive |
| CCCN(Cc1nnc(-c2ccco2)o1)C(=O)C1CCCN(C(=O)c2ccc(Cl)cc2)C1 (stereo not drawn) | 96% (active) | -3% | -1 | 96% (active) | inactive | inactive | inactive | inactive |
| Cc1cccc2[nH]c(-c3ccc(-c4cccc(NC(=O)c5cnn6cccnc56)c4)cc3)nc12 | 29% | 100% (active) | -4 | 91% (active) | inactive | inactive | inactive | inactive |
| COc1cc(NC(=O)N2CCOC(CCN3CCC4(CCc5ccccc54)CC3)(c3ccc(Cl)c(Cl)c3)C2)cc(OC)c1OC (stereo not drawn) | 67% (active) | 17% | -4 | 94% (active) | inactive | inactive | inactive | inactive |
| N#Cc1ccc2c(c1)CN(C1CCC(NC(=O)C3=Cc4cc(Cl)ccc4OC3)CC1)CCC2 (stereo not drawn) | 8% | -5% | 2 | 93% (active) | inactive | inactive | inactive | inactive |
| CCCOc1ccc(C(F)(F)F)cc1NC(=O)c1nc2nc(C)cc(C)n2n1 | 88% (active) | 7% | -4 | 90% (active) | inactive | inactive | inactive | inactive |
| COc1ccc(CN2CCCN(Cc3cccc(NC(=O)c4ccc(-c5ccccc5)cc4)c3)CC2)cc1 | 24% | 37% | 1 | 94% (active) | inactive | inactive | inactive | inactive |
| Cc1cccc2[nH]c(-c3cccc(-c4cccc(CN5CCC(CO)CC5)c4)c3)nc12 | 90% (active) | 4% | -6 | 101% (active) | inactive | inactive | inactive | inactive |
| O=C(NCCCCN1CCC(c2ccc3c(c2OCCO)CCCC3)CC1)c1ccc(-c2ccc(C(F)(F)F)cc2)cc1 | 38% | 100% (active) | 6 | 98% (active) | inactive | inactive | inactive | inactive |
| COCCNCc1ccc(-c2cccc(CNc3ccc(OC)cc3)c2)cc1 | 2% | 16% | -1 | 94% (active) | inactive | inactive | inactive | inactive |
| N=C1C=C(N)C(=O)c2ccccc21 | 85% (active) | 99% (active) | -2 | 81% (active) | inactive | inactive | inactive | inactive |
| CCCc1ccc(S(=O)(=O)Nc2ccc3c(c2)CCC3)cc1 | -1% | 8% | 1 | 96% (active) | inactive | inactive | inactive | inactive |
| Clc1ccc2c(NCc3ccc4c(c3)OCO4)ccnc2c1 | 97% (active) | 6% | 1 | 101% (active) | inactive | inactive | inactive | inactive |
| CN(C)CCn1c(N)c(-c2nc3ccccc3s2)c2nc(C#N)c(C#N)nc21 | 40% | 4% | -7 | 94% (active) | inactive | inactive | inactive | inactive |
| COc1ccc2c(c1)CC(CNC[C@H](O)c1cccc(Cl)c1)CC2 (stereo partly drawn) | 73% (active) | 1% | 7 | 94% (active) | inactive | inactive | inactive | inactive |
| Cc1cc(Cl)c(S(=O)(=O)N2CCc3ccccc32)cc1OCC(=O)NC1CCCCC1 | 93% (active) | 28% | -3 | 101% (active) | inactive | inactive | inactive | inactive |
| Cc1cccc(Cn2c(Cc3ccccc3)nnc2Sc2ccc([N+](=O)[O-])c(C#N)c2)c1 | 3% | 17% | -2 | 91% (active) | inactive | inactive | inactive | inactive |
| O=c1cc(NCCCNCc2ccccc2-c2ccccc2)[nH]c2ccccc12 | 46% | 0% | -1 | 88% (active) | inactive | inactive | inactive | inactive |
| COc1ccc(-c2cccc(NC(=O)c3cccc(C#N)c3)c2)cc1CN1CCCC1 | 32% | 28% | -4 | 98% (active) | inactive | inactive | inactive | inactive |
